Sampled rows, rich in hits. Any-hit rate of the full collection: about 1.6%.
KCNQ2 pot – potentiators of rat KCNQ2 potassium channel; O88943; CHO-K1 KCNQ2, FluxOR thallium flux fluorescence; active compounds read high; B-score at 10 µM; 310,000 tested, 0.54% active; AID 2239;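 active = fluorescence ratio B-score at least 3 SD of library B-scores, with initial fluorescence B-score within 3 of them, cut at about 5.3 in these data; same plate scores as AID 2156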;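 note: B-score of peak minus minimum over baseline fluorescence ratio after K+ and Tl+ stimulus; positive B-score means potentiation of KCNQ2 with more thallium influx and brighter signal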
KCNQ2 block – inhibitors of rat KCNQ2 potassium channel; AID 2156; B-score at 10 µM; O88943; CHO-K1 KCNQ2, FluxOR thallium flux, 20 min; active compounds read low; 310,000 tested, 1.1% active;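 active = fluorescence ratio B-score at most minus 3 library SDs, with starting brightness B-score within 2 library SDs, cut at about -5.5 in these data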
KCNQ2 block conf – confirmation of rat KCNQ2 potassium channel inhibitors; shares compounds with KCNQ2 block; activity change, negative = inhibition, % at 10 µM; AID 493025; 1,000 tested, 57% active; KCNQ2-expressing cells, thallium flux, inhibition; active compounds read low
KCNQ1 spec – KCNQ2 inhibitor that also affects human KCNQ1 channel; shares compounds with KCNQ2 block; KCNQ1-expressing cells, FluxOR thallium flux fluorescence; active compounds read low; activity change, negative = inhibition, % at 10 µM; 1,000 tested, 15% active;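 active = activity change at least 3 SD of negative controls below their mean in both duplicate wells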;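 note: CHO cells stably transfected with KCNQ1 and depolarized by potassium stimulus; peak minus minimum fluorescence over baseline after thallium addition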
Target sequence (P51787 whole entry, looked up): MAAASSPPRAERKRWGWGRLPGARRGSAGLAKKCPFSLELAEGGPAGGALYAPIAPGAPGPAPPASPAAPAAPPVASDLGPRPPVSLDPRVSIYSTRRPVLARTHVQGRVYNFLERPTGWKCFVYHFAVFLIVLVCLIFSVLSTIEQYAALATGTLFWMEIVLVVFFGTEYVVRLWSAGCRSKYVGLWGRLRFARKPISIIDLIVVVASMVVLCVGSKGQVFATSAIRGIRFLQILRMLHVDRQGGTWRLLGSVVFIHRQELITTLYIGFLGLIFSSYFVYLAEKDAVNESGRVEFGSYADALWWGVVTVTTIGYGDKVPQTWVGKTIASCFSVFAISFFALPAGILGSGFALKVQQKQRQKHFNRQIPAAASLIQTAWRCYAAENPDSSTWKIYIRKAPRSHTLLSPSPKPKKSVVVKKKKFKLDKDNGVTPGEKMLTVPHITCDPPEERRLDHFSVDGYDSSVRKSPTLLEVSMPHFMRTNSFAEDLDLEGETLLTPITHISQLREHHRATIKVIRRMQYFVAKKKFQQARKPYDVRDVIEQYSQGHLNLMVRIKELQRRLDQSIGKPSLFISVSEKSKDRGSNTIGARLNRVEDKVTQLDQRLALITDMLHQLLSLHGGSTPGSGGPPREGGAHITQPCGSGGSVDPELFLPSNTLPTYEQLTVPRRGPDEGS
CHO Tl ctr – KCNQ2 inhibitor counter-screen hit in parental CHO cells | shares compounds with KCNQ2 block | thallium flux counter-screen; active compounds read low | activity change, % at 10 µM | 1,000 tested, 14% active | AID 493029
KCNQ2 inh confirm – confirmation of rat KCNQ2 potassium channel inhibitors | shares compounds with KCNQ2 block | KCNQ2-expressing cells, automated patch clamp current | calls only at 10 µM | 550 tested, 49% active | AID 588531
Each line names hits and unclear results; the compound was inactive in the other large screens (follow-up assays come after a bar, where shown). Unless noted, the rule behind the calls is not given here.

Cn1c(C(=O)N2CCc3ccccc3C2)cc2oc3ccccc3c21	KCNQ2 block -10.7 | KCNQ2 block conf -16.5% | KCNQ1 spec inactive | CHO Tl ctr inactive | KCNQ2 inh confirm active
C=CCc1ccc(OCCCNC2CCCC2)c(OC)c1	none (no result: KCNQ2 pot)
O=C(CCN1CCCC1Cc1ccccc1)c1ccc2c(c1)OCCO2 (centres undefined)	KCNQ2 block -7.9 | KCNQ2 block conf -35.0% | KCNQ1 spec -29.5% | CHO Tl ctr -24.5% | KCNQ2 inh confirm active
COc1ccc(OC)c(C(=O)CSc2nnc(-c3cccs3)n2C)c1	none
COC(=O)CN1C(=S)N(C)C(=O)/C1=C/c1cccs1	none (no result: KCNQ2 pot)
COc1ccccc1NC(=O)C(=O)NCC(c1ccco1)N1CCc2ccccc21 (centres undefined)	KCNQ2 block -7.15 | KCNQ2 block conf inactive | KCNQ1 spec inactive | CHO Tl ctr inactive
CC1CCN(C(=O)CNC(=O)CNS(=O)(=O)c2ccccc2)CC1	none
COc1ccccc1NC(=O)N(Cc1ccco1)Cc1cc2ccc(C)c(C)c2[nH]c1=O	none (no result: KCNQ2 pot)
O=C(O)COCC(=O)N1CCCN(c2nccc(C(F)(F)F)n2)CC1	none (no result: KCNQ2 pot)
COc1ccc(NC(=O)CCCN2C(=O)C(c3ccccc3)Oc3cccnc32)cc1OC (centres undefined)	none
Cc1cc(S(=O)(=O)Nc2ccc3cn[nH]c3c2)c(C)cc1Cl	none
COc1ccc(CCNC(=O)CSc2nc(-c3ccco3)cc(C(F)(F)F)n2)cc1OC	none
Cc1ccccc1CSc1nnc(-c2cccs2)n1Cc1ccco1	KCNQ2 block -9.91 | KCNQ2 block conf inactive | KCNQ1 spec inactive | CHO Tl ctr inactive
O=C(Nc1ccccc1N1CCOCC1)c1cc(-c2ccncc2)nc2ccccc12	KCNQ2 block -7.24 | KCNQ2 block conf -50.0% | KCNQ1 spec -45.0% | CHO Tl ctr -38.0% | KCNQ2 inh confirm active
Cc1ccc(SCC(=O)OC(C)C(=O)NCc2ccccc2)cc1C (centres undefined)	none (no result: KCNQ2 pot)
COc1ccccc1OCCNC(=O)C1CC(=O)N(c2ccc3c(c2)OCCO3)C1 (centres undefined)	none (no result: KCNQ2 pot)
CC(C)(C)N(NC(=O)OCc1ccccc1)C(=O)c1ccccc1	none (no result: KCNQ2 pot)
COc1ccc(C)cc1N(CC(=O)N1CCCCCC1)S(=O)(=O)c1ccc(C)cc1	none (no result: KCNQ2 pot)
CCc1nc(SCC(=O)Nc2cc(C)ccc2OC)c2c(C)c(C)sc2n1	KCNQ2 block -6.84 | KCNQ2 block conf inactive | KCNQ1 spec inactive | CHO Tl ctr inactive
CCN(CC)CCC(=O)NN	none (no result: KCNQ2 pot)
CC(C)=CCc1c(O)cc(O)c2c(=O)c(O[C@@H]3O[C@@H](C)[C@H](O)[C@@H](O)[C@H]3O)c(-c3ccc(O)cc3)oc12	KCNQ2 block -7.1 | KCNQ2 block conf -40% | KCNQ1 spec -36% | CHO Tl ctr -23% | KCNQ2 inh confirm inactive
CN(CC(=O)Nc1ccc(N2CCOCC2)cc1)C(=O)CCc1cc(C(C)(C)C)c(O)c(C(C)(C)C)c1	none
Cc1ccc(N(CC(=O)Nc2cccc(Cl)c2C)S(C)(=O)=O)cc1	none (no result: KCNQ2 pot)
Cc1cccc(-c2cc3nc(-c4ccccc4)cc(N4CCC5(CC4)OCCO5)n3n2)c1	KCNQ2 block -8.13 | KCNQ2 block conf -30.0% | KCNQ1 spec inactive | CHO Tl ctr inactive | KCNQ2 inh confirm inactive
Nc1nnnn1/N=C/c1ccc(F)cc1	none
CCCCOC(=O)n1c(=S)oc2cc(Cl)ccc21	none
CCOC(=O)N1CCN(C(=O)c2nn(C)c3c2CSc2ccccc2-3)CC1	none
Cc1ccc(C(=O)Nc2cccc(C(F)(F)F)c2)cc1NC(=O)c1csc(-c2ccncc2)n1	none (no result: KCNQ2 pot)
N#Cc1nc(COc2ccc(F)cc2)oc1N1CCC(Cc2ccccc2)CC1	KCNQ2 block -8.9 | KCNQ2 block conf -42% | KCNQ1 spec -42% | CHO Tl ctr -32% | KCNQ2 inh confirm inactive
O=C(/C=C/c1ccc(Cl)cc1)N(Cc1ccccc1)c1ccccn1	KCNQ2 block -8.26 | KCNQ2 block conf -31.0% | KCNQ1 spec inactive | CHO Tl ctr inactive | KCNQ2 inh confirm active
Cc1cc(N2CCC(C)CC2)n2ncc(-c3ccccc3)c2n1	KCNQ2 block -8.3 | KCNQ2 block conf -16.0% | KCNQ1 spec inactive | CHO Tl ctr inactive | KCNQ2 inh confirm inactive
COc1ccc(/C=C2/SC(=S)N(NS(=O)(=O)c3ccccc3)C2=O)cc1	none
CCc1nc(SCC(=O)N2c3ccccc3CC2C)c2c(C)c(C)sc2n1 (centres undefined)	KCNQ2 block -6.66 | KCNQ2 block conf -20.5% | KCNQ1 spec inactive | CHO Tl ctr inactive | KCNQ2 inh confirm inactive
O=C(OCC(=O)N1CCCC1)c1ccc(S(=O)(=O)Nc2ccccc2)cc1	none
COc1ccccc1N1CCN(C(=O)c2ccc3[nH]c(C)c(C)c3c2)CC1	none (no result: KCNQ2 pot)
COc1ccc(-c2nc(N3CCCCCC3)sc2C(=O)c2ccccc2)cc1	none (no result: KCNQ2 pot)
CCO[C@H]1OC(C(=O)N2CCOCC2)=C[C@@H](c2ccc(Br)cc2)[C@@H]1CCCO	none
O=C(Nc1ccccc1N1CCOCC1)c1cc(-c2ccco2)nc2ccccc12	KCNQ2 block -7 | KCNQ2 block conf -54% | KCNQ1 spec -54% | CHO Tl ctr -50% | KCNQ2 inh confirm active
O=C(c1cc2ccccc2o1)N(Cc1ccco1)Cc1cccs1	KCNQ2 block -12 | KCNQ2 block conf -41.0% | KCNQ1 spec -40.0% | CHO Tl ctr -32.5% | KCNQ2 inh confirm inactive
CC1=C(C(=O)NCc2ccc3c(c2)OCO3)C2(CCC(C)CC2)OC1=O (centres undefined)	KCNQ2 block -9.37 | KCNQ2 block conf inactive | KCNQ1 spec inactive | CHO Tl ctr inactive
Cc1ccc(NC(=O)C(NC2CCCc3ccccc32)c2ccccc2)cc1Cl (centres undefined)	KCNQ2 block -8.9 | KCNQ2 block conf inactive | KCNQ1 spec inactive | CHO Tl ctr inactive
COc1ccccc1C(=O)NCC(c1cccs1)N1CCc2ccccc21 (centres undefined)	KCNQ2 block -7.15 | KCNQ2 block conf inactive | KCNQ1 spec inactive | CHO Tl ctr inactive
CCOCc1cn(CC(=O)c2ccc(Cl)cc2)c(C)nc1=N	none
CC1CCCN(S(=O)(=O)c2ccc3c(c2)c(=O)nc2ccccn23)C1 (centres undefined)	none (no result: KCNQ2 pot)
CCOc1ccc(-c2nc(CSCC(=O)NC3CCCc4ccccc43)c(C)o2)cc1 (centres undefined)	KCNQ2 block -8.84 | KCNQ2 block conf -40.0% | KCNQ1 spec -37.0% | CHO Tl ctr -36.0% | KCNQ2 inh confirm active
CC1CCN(C(=O)Cn2c(=O)n(Cc3ccc4c(c3)OCO4)c(=O)c3ccccc32)CC1	KCNQ2 block -7.17 | KCNQ2 block conf -31.0% | KCNQ1 spec inactive | CHO Tl ctr inactive | KCNQ2 inh confirm active
O=C(Nc1ccccc1F)C1COc2ccccc2O1 (centres undefined)	none (no result: KCNQ2 pot)
Cc1ccc(S(=O)(=O)NC(=O)COc2ccc(Cl)cc2Cl)cc1	none
CCOC(=O)C1(P(=O)(c2ccc(Cl)cc2)c2ccc(Cl)cc2)CCC1	KCNQ2 block -7.2 | KCNQ2 block conf -29% | KCNQ1 spec inactive | CHO Tl ctr inactive | KCNQ2 inh confirm active
CCCC(=Nc1ccccc1OC)C1=C(O)CC(c2ccccc2)CC1=O (centres undefined)	none (no result: KCNQ2 pot)

Screening results from PubChem.
